Entries with a potency or affinity are not part of this list.
How the values were obtained:
Staphylococcus aureus = conditions: Concentration 32 ug.mL-1; ASSAY_TEST Inhibition of Bacterial Growth; detection method Absorption (OD600); MEDIA CAMHB; plate type 384well; NBS; CORNING #3640; time 18 hr
Escherichia coli = conditions: Concentration 32 ug.mL-1; ASSAY_TEST Inhibition of Bacterial Growth; detection method Absorption (OD600); MEDIA CAMHB; plate type 384well; NBS; CORNING #3640; time 18 hr

What does the source list for `O=C(N/N=C/c1c[nH]c2ccccc12)c1cc2ccccc2[nH]1`?
Inhibition (Staphylococcus aureus): 11.07%; Inhibition (Escherichia coli): 9.94%

How did the Inhibition (Staphylococcus aureus) turn out when `CC(=O)O[C@H]1CC[C@H](NC(=O)c2ccccc2)CC1` was run?
The Inhibition was 27.4%.

And the Inhibition (Escherichia coli)?
The Inhibition was -7.44%.

`Br.C#CCNCC` was tested. Which Inhibition (Staphylococcus aureus) did it give?
Its Inhibition is 25.79%.

And the Inhibition (Escherichia coli)?
Its Inhibition is 18.7%.

What does the source list for `COc1ccc2c(c1)cc(CO)n2C`?
Inhibition (Staphylococcus aureus): 3.66%; Inhibition (Escherichia coli): 11.03%

Which Inhibition (Staphylococcus aureus) does the source give for `C#CCNc1nc(NCCCC2CCN(Cc3ccccc3)CC2)c(C#N)cc1C#N.Cl` here?
The Inhibition was -16.88%.

What about the Inhibition (Escherichia coli) of the same molecule?
Its Inhibition is -13.89%.

For `N#Cc1c(N)nc(S)c(C#N)c1-c1ccccc1`, which Inhibition (Staphylococcus aureus) is on record?
Its Inhibition is 14.03%.

And the Inhibition (Escherichia coli)?
The Inhibition was 9.92%.

How did the Inhibition (Staphylococcus aureus) turn out when `COc1nc2ccccc2cc1C=O` was run?
Its Inhibition is 17.37%.

And the Inhibition (Escherichia coli)?
The Inhibition was 18.39%.

For `CCCCNNC(=O)c1cc2ccccc2[nH]1`, which Inhibition (Staphylococcus aureus) is on record?
Its Inhibition is 0.71%.

And the Inhibition (Escherichia coli)?
Its Inhibition is -2.05%.

Which results are given for `O=C(COc1ccc2ccccc2c1)NNCc1c[nH]c2ccccc12`?
Inhibition (Staphylococcus aureus): 3.31%; Inhibition (Escherichia coli): 7.68%

For `CC1(C)OS(=O)(=O)C2=C1NC(N)=C(C#N)C2c1ccccc1` (centres undefined), which Inhibition (Staphylococcus aureus) is on record?
Its Inhibition is 8.23%.

And the Inhibition (Escherichia coli)?
The Inhibition was 10.42%.

With `N#Cc1cc(C#N)c(NCCO)nc1N` as the molecule, how does the Inhibition (Staphylococcus aureus) read?
The Inhibition was 40.77%.

What about the Inhibition (Escherichia coli) of the same molecule?
Its Inhibition is -7.55%.

With `CCOC(=O)C1=C(C)Oc2nc3c(c(N)c2C1c1nccn1C)CCC3` (centres undefined) as the molecule, how does the Inhibition (Staphylococcus aureus) read?
Its Inhibition is 6.58%.

What about the Inhibition (Escherichia coli) of the same molecule?
Its Inhibition is -22.18%.

With `CCOc1nc(N)c(C#N)cc1C#N.Cl` as the molecule, how does the Inhibition (Staphylococcus aureus) read?
Its Inhibition is -3.52%.

And the Inhibition (Escherichia coli)?
The Inhibition was -30.21%.

How did the Inhibition (Staphylococcus aureus) turn out when `Cc1n[nH]c2c1C(c1ccc([N+](=O)[O-])cc1)C(C#N)=C(N)O2` (centres undefined) was run?
The Inhibition was 4.71%.

What about the Inhibition (Escherichia coli) of the same molecule?
Its Inhibition is 12.5%.

What does the source list for `Br.C#CCNCc1ccccc1`?
Inhibition (Staphylococcus aureus): 25.93%; Inhibition (Escherichia coli): 20.8%

Which results are given for `CC1Cc2ccccc2N1/N=C/c1ccccc1` (centres undefined)?
Inhibition (Staphylococcus aureus): -5.3%; Inhibition (Escherichia coli): -3.55%

What does the source list for `Cc1ccc2nc(Cl)c(/C=N/OCc3ccccc3)cc2c1`?
Inhibition (Staphylococcus aureus): 31.42%; Inhibition (Escherichia coli): 20.1%

Which Inhibition (Staphylococcus aureus) does the source give for `CCOC(=O)c1cc2ccccc2[nH]1` here?
Its Inhibition is 8.39%.

What about the Inhibition (Escherichia coli) of the same molecule?
Its Inhibition is 13.65%.

How did the Inhibition (Staphylococcus aureus) turn out when `Cc1ccc2[nH]c(=O)c(C=O)cc2c1` was run?
Its Inhibition is 3.11%.

What about the Inhibition (Escherichia coli) of the same molecule?
The Inhibition was -7.4%.

For `COC(=O)C1CCN(Cc2ccccc2)CC1`, which Inhibition (Staphylococcus aureus) is on record?
The Inhibition was 27.51%.

What about the Inhibition (Escherichia coli) of the same molecule?
Its Inhibition is 11.49%.

Which Inhibition (Staphylococcus aureus) does the source give for `COC1=C(C#N)CC(C)C(=O)N1` (centres undefined) here?
Its Inhibition is 16.96%.

What about the Inhibition (Escherichia coli) of the same molecule?
The Inhibition was -13.94%.

Which Inhibition (Staphylococcus aureus) does the source give for `COC(=O)C1(NC(=O)c2ccccc2)CC1c1ccccc1` (centres undefined) here?
The Inhibition was 1.83%.

And the Inhibition (Escherichia coli)?
The Inhibition was -4.02%.
